What is called AC50 is the concentration at which the activity in the assay is half-maximal.

Three compounds from PubChem BioAssay (EPA / NIEHS) can be followed below.

Common to all, as to conditions: mRNA level, 48 h; actives raise or lower the signal
Read-out in one assay: Caspase-3 (Homo sapiens) (UniProt P42574)
The assay is described as follows: LTEA_HepaRG_CASP3: Life Technologies and Expression Analysis (LTEA) Assay for cysteine-aspartic acid protease (CASP3) using HepaRG (AID 2283477). In outline:
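Transcript-level assay: CASP3 mRNA in human HepaRG after 48 h treatment, eight half-log concentrations from 100 uM in 0.5% DMSO, quantified by qRT-PCR.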

Read-out in assay [1]: Cytochrome P450 (CYP24A1), CYP24A1 (gene 1591)
Briefly: LTEA_HepaRG_CYP24A1: Life Technologies and Expression Analysis (LTEA) Assay for Cytochrome P450 (CYP24A1) using HepaRG (AID 2283478). In outline: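 Gene expression of CYP24A1 by TaqMan qRT-PCR in HepaRG after 48 h treatment, highest concentration 100 uM; activity fitted in both directions relative to DMSO vehicle.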

Read-out in assay [2]: Cytochrome P450 (CYP1A2), CYP1A2 (gene 1544)
The assay is described as follows: LTEA_HepaRG_CYP1A2: Life Technologies and Expression Analysis (LTEA) Assay for Cytochrome P450 (CYP1A2) using HepaRG (AID 2283479). In outline:
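In duplicate wells, HepaRG cultures maintained in 0.5% DMSO were treated 48 h across an 8-point, half-log series topping at 100 uM; phenobarbital (1 mM) served as induction control. Expression was read by qRT-PCR.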

Read-out in assay [3]: cysteine-aspartic acid protease (CASP8), CASP8 (gene 841)
Briefly: LTEA_HepaRG_CASP8: Life Technologies and Expression Analysis (LTEA) Assay for cysteine-aspartic acid protease (CASP8) using HepaRG (AID 2283480). The essentials:
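Differentiated HepaRG cells in serum-free induction medium, 48 h exposure, eight-point half-log series from 100 uM in 0.5% DMSO, duplicates. CASP8 mRNA by qRT-PCR, normalized to ACTB, GAPDH, POLR2A; bidirectional fit versus DMSO.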

Read-out in assay [4]: Cytochrome P450 (CYP2B6), CYP2B6 (gene 1555)
Briefly: LTEA_HepaRG_CYP2B6: Life Technologies and Expression Analysis (LTEA) Assay for Cytochrome P450 (CYP2B6) using HepaRG (AID 2283481). In outline:
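Human HepaRG, 48 h dosing, 0.5% DMSO vehicle, top dose 100 uM. CYP2B6 transcript by qRT-PCR, housekeeping-normalized, bidirectional curve fit.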

Read-out in assay [5]: Cytochrome P450 2C19 (Homo sapiens) (UniProt P33261)
Briefly: LTEA_HepaRG_CYP2C19: Life Technologies and Expression Analysis (LTEA) Assay for CYP2C19 using HepaRG (AID 2283482). In outline:
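Endpoint: CYP2C19 mRNA change, bidirectional fit vs 0.5% DMSO. Cells: HepaRG, 48 h exposure, eight-point series topping at 100 uM. Quantitation: qRT-PCR normalized to ACTB, GAPDH, POLR2A.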

Read-out in the next assay: CYP2C8 (gene 1558)
The assay is described as follows: LTEA_HepaRG_CYP2C8: Life Technologies and Expression Analysis (LTEA) Assay for CYP2C8 using HepaRG (AID 2283483). In outline:
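Differentiated HepaRG cells in serum-free induction medium exposed 48 h in duplicate to 8 half-log concentrations from 100 uM in 0.5% DMSO. CYP2C8 mRNA by qRT-PCR normalized to ACTB, GAPDH, POLR2A; bidirectional fit versus DMSO.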

Read-out in another assay: CYP2C9 (gene 1559)
The assay is described as follows: LTEA_HepaRG_CYP2C9: Life Technologies and Expression Analysis (LTEA) Assay for CYP2C9 using HepaRG (AID 2283484). In outline:
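Differentiated human HepaRG cells in serum-free induction medium were exposed 48 h to chemicals in 8-point half-log series from 100 uM (0.5% DMSO), in duplicate. CYP2C9 mRNA was measured by qRT-PCR, normalized to ACTB/GAPDH/POLR2A, with bidirectional fitting versus DMSO.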

Read-out in a further assay: CYP2E1 (gene 1571)
The assay is described as follows: LTEA_HepaRG_CYP2E1: Life Technologies and Expression Analysis (LTEA) Assay for CYP2E1 using HepaRG (AID 2283485). The essentials: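 Differentiated HepaRG cells were treated in duplicate for 48 h with chemicals in 0.5% DMSO, from 100 uM downward in half-log dilutions. RNA was then analysed by qRT-PCR for CYP2E1 induction or loss.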

Read-out in another assay: CYP4A11 (gene 1579)
Briefly: LTEA_HepaRG_CYP4A11: Life Technologies and Expression Analysis (LTEA) Assay for CYP4A11 using HepaRG (AID 2283486). The essentials: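 Human hepatic HepaRG cultures receive duplicate 48 h exposures across a concentration-response series topping at 100 uM. Expression changes in CYP4A11 are measured by qRT-PCR relative to DMSO controls.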

Read-out in assay [6]: Cytochrome P450 3A4 (Homo sapiens) (UniProt P08684)
The assay is described as follows: LTEA_HepaRG_CYP3A4: Life Technologies and Expression Analysis (LTEA) Assay for CYP3A4 using HepaRG (AID 2283487). In outline: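 HepaRG, 48 h exposure, 8-pt CRC from 100 uM (half-log), 0.5% DMSO, duplicates; serum-free induction medium. Readout: CYP3A4 mRNA, qRT-PCR, ACTB/GAPDH/POLR2A normalization. Bidirectional fit vs DMSO.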

Read-out in assay [7]: DNA damage-inducible transcript 3 (DDIT3), DDIT3 (gene 1649)
The assay is described as follows: LTEA_HepaRG_DDIT3: Life Technologies and Expression Analysis (LTEA) Assay for DNA damage-inducible transcript 3 (DDIT3) using HepaRG (AID 2283488). The essentials: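 Changes in DDIT3 transcript, in either direction relative to 0.5% DMSO vehicle, were quantified by TaqMan qRT-PCR after 48 h chemical exposure of HepaRG cells at 8 concentrations, maximum 100 uM.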

Read-out in assay [8]: Pro-epidermal growth factor (Homo sapiens) (UniProt P01133)
The assay is described as follows: LTEA_HepaRG_EGF: Life Technologies and Expression Analysis (LTEA) Assay for Epidermal growth factor (EGF) using HepaRG (AID 2283489). The essentials: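 Concentration-response mRNA assay: HepaRG cells dosed 48 h (max 100 uM, 0.5% DMSO), EGF measured by qRT-PCR and normalized to ACTB/GAPDH/POLR2A.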

Read-out in assay [9]: Early growth response protein 1 (EGR1) transcription factor, EGR1 (gene 1958)
The assay is described as follows: LTEA_HepaRG_EGR1: Life Technologies and Expression Analysis (LTEA) Assay for Early growth response protein 1 (EGR1) transcription factor using HepaRG (AID 2283490). The essentials:
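Differentiated HepaRG cells in serum-free induction medium exposed 48 hours, duplicate, to 8 half-log concentrations up to 100 uM in 0.5% DMSO. EGR1 mRNA measured by TaqMan qRT-PCR, normalized to ACTB, GAPDH, POLR2A; bidirectional fit versus DMSO.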

Read-out in assay [10]: Cytochrome P450 3A7 (Homo sapiens) (UniProt P24462)
Briefly: LTEA_HepaRG_CYP3A7: Life Technologies and Expression Analysis (LTEA) Assay for CYP3A7 using HepaRG (AID 2283492). The essentials:
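qRT-PCR of CYP3A7 in HepaRG lysates after 48 h treatment; concentration-response (8 points, max 100 uM) analysed bidirectionally relative to 0.5% DMSO controls.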

Read-out in the next assay: CYP3A5 (gene 1577)
Briefly: LTEA_HepaRG_CYP3A5: Life Technologies and Expression Analysis (LTEA) Assay for CYP3A5 using HepaRG (AID 2283493). In outline: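 mRNA induction or loss of CYP3A5 assessed in HepaRG after 48 h dosing, 100 uM top concentration, duplicate wells; TaqMan qRT-PCR with ACTB, GAPDH, POLR2A normalization; 0.5% DMSO as negative control.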

Read-out in assay [11]: Fatty Acid-Binding Protein 1 (FABP1), FABP1 (gene 2168)
Briefly: LTEA_HepaRG_FABP1: Life Technologies and Expression Analysis (LTEA) Assay for Fatty Acid-Binding Protein 1 (FABP1) using HepaRG (AID 2283494). In outline:
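Differentiated human HepaRG cells exposed 48 h in serum-free induction medium to eight half-log concentrations up to 100 uM (0.5% DMSO), duplicate. FABP1 mRNA by qRT-PCR, normalised to ACTB, GAPDH, POLR2A; bidirectional fitting against DMSO.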

Read-out in assay [12]: Cytochrome P450 4A22 (Homo sapiens) (UniProt Q5TCH4)
The assay is described as follows: LTEA_HepaRG_CYP4A22: Life Technologies and Expression Analysis (LTEA) Assay for Cytochrome P450 4A22 (CYP4A22) using HepaRG (AID 2283495). In outline: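 Concentration-response (8 points, max 100 uM, 0.5% DMSO) in human HepaRG liver cells after 48 h exposure. CYP4A22 mRNA by TaqMan qRT-PCR with housekeeping-gene normalization.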

Read-out in assay [13]: Cytochrome P450 7A1 (Homo sapiens) (UniProt P22680)
Briefly: LTEA_HepaRG_CYP7A1: Life Technologies and Expression Analysis (LTEA) Assay for Cytochrome P450 7A1 (CYP7A1) using HepaRG (AID 2283496). In outline:
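Gene expression endpoint in human HepaRG liver cells treated for 48 h with test chemicals (up to 100 uM, 0.5% DMSO). Values come from bidirectional concentration-response fitting versus DMSO.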

Read-out in assay [14]: Ezrin (EZR), EZR (gene 7430)
Briefly: LTEA_HepaRG_EZR: Life Technologies and Expression Analysis (LTEA) Assay for Ezrin (EZR) using HepaRG (AID 2283491). In outline: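 Read-out is EZR transcript level by qRT-PCR, normalized to three housekeeping genes and fitted bidirectionally against the DMSO control. Human HepaRG cells received test chemicals for 48 h at eight half-log concentrations up to 100 uM in 0.5% DMSO.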

The source made the active and inactive calls. How the source made its calls: active means hit-call score of the fitted dose curve at least 0.9, where 1 is the maximum; inactive means score below 0.9.

Chain of Cytochrome P450 2C19 (Homo sapiens) (P33261 whole entry, looked up): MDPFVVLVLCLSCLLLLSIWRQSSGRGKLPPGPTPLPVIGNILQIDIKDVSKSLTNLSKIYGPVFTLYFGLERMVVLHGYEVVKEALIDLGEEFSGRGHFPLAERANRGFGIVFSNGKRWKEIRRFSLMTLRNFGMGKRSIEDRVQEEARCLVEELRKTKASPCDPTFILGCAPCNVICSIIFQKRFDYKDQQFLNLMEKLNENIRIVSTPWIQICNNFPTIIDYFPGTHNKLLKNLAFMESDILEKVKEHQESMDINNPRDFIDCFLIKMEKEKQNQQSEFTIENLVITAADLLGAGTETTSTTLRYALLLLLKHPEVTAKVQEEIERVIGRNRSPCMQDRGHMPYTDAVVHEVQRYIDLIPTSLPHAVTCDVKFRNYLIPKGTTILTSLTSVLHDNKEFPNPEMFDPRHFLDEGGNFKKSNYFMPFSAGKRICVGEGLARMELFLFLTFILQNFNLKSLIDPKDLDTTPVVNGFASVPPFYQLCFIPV
Chain of Caspase-3 (Homo sapiens) (P42574 whole entry, looked up): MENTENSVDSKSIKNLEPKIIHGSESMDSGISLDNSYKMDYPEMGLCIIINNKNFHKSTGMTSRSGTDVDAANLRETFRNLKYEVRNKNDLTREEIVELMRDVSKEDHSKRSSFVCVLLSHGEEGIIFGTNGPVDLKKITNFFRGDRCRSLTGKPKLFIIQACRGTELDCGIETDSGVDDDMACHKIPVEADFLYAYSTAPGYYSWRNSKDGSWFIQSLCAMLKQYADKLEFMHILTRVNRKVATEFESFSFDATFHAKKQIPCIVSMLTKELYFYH
Chain of Cytochrome P450 3A4 (Homo sapiens) (P08684 whole entry, looked up): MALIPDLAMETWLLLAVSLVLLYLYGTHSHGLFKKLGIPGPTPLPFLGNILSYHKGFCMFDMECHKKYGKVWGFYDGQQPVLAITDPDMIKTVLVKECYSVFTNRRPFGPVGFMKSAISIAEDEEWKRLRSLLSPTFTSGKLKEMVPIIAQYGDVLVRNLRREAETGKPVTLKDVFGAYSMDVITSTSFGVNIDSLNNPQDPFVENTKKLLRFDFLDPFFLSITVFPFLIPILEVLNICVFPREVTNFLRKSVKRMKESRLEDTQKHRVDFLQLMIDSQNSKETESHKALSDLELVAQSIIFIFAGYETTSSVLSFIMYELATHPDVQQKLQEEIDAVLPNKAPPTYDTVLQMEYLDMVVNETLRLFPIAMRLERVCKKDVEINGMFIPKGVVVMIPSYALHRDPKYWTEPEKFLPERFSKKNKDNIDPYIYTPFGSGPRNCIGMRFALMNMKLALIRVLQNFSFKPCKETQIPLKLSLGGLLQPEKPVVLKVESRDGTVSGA
Chain of Cytochrome P450 3A7 (Homo sapiens) (P24462 whole entry, looked up): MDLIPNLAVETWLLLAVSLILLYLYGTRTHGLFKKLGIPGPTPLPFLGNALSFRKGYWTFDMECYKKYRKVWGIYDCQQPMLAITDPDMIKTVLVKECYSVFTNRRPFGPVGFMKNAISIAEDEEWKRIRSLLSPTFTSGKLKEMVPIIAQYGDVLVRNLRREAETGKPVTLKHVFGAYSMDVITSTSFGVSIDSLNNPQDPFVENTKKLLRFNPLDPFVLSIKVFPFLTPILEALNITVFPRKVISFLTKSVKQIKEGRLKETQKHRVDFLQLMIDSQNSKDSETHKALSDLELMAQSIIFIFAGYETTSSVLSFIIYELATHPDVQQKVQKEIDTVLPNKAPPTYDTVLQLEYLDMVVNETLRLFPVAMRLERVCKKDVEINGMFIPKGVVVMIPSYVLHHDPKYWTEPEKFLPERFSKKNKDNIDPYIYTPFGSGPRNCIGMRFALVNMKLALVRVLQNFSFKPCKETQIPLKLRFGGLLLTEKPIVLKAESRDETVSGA

With `Cc1ccc(N(C)C)cc1`, the result (in the assay with Caspase-3 (Homo sapiens); in assay [1]; in assay [3]; in assay [5]; with CYP2C8 (gene 1558); with CYP2C9 (gene 1559)) was inactive. The compound was classed as inactive (with CYP2E1 (gene 1571); with CYP4A11 (gene 1579); in assay [6]; in [7]; in assay [8]; in assay [9]). The call (in [10]; with CYP3A5 (gene 1577); in [11]; in [12]; in assay [13]) was inactive. In addition, the AC50 was 23.9 µM (active) in assay [2] and 50 µM (active) in [4].
As to `COc1cc(S(=O)(=O)O)c(C)cc1N=Nc1c(O)ccc2cc(S(=O)(=O)O)ccc12`, the call (with Caspase-3 (Homo sapiens); in [2]; in assay [3]; in assay [4]; in assay [5]; in the assay with CYP2C8 (gene 1558)) was inactive. Moreover, the result (in the assay with CYP2C9 (gene 1559); in the assay with CYP2E1 (gene 1571); with CYP4A11 (gene 1579); in assay [6]; in assay [7]; in assay [8]) was inactive. Moreover, the outcome (in [9]; in assay [14]; in assay [10]; with CYP3A5 (gene 1577); in assay [11]; in assay [12]) was inactive. For the same compound, the compound was classed as inactive in [13].
Regarding `CCCCC(CC)COC(=O)CC(C(=O)OCC(CC)CCCC)S(=O)(=O)O` (stereo unspecified), the AC50 was 81 µM (active) in the assay with Caspase-3 (Homo sapiens); 15.8 µM (active) in assay [2]; 81.6 µM (active) in [3]; 15.8 µM (active) in assay [4]; 89.9 µM (active) in [5]; 15.8 µM (active) in the assay with CYP2C8 (gene 1558). Moreover, the AC50 in the assay with CYP2C9 (gene 1559) was 88.1 µM (active); in the assay with CYP2E1 (gene 1571), 76.5 µM (active); in assay [7], 71.9 µM (active); in assay [9], 85.5 µM (active); with CYP3A5 (gene 1577), 82.9 µM (active); in assay [11], 91.6 µM (active). Besides, the AC50 in assay [13] is 92 µM (active). Also, the compound was classed as inactive (in assay [1]; with CYP4A11 (gene 1579); in [8]; in [14]; in [12]).
